Data: PubChem BioAssay (Tox21)
Records with an inconclusive call do not appear. Active and inactive are the calls of the source. Unless noted, calls follow the shape of the dose curve; as a rule, active = well fitted curve in the direction sought with a large enough effect in the repeat runs; inconclusive = weak or mixed curves; inactive = no such curve, though single readings can be large; an effect the other way counts as inactive or inconclusive.

Columns and labels:
[1] = molecular target: Peroxisome proliferator-activated receptor delta (Homo sapiens) (UniProt Q03181); assay: qHTS assay to identify small molecule agonists of the peroxisome proliferator-activated receptor delta (PPARd) signaling pathway (AID 743212; calls by dose curve)
Summary of the method: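 HEK293H PPARd-bla cells; 5 h preincubation 37 C/5% CO2; compound (DMSO) 37 C; LiveBLAzer B/G FRET substrate 2 h RT; fluorescence intensity.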

[2] = qHTS assay to identify small molecule antagonists of the peroxisome proliferator-activated receptor delta (PPARd) signaling pathway - cell viability counter screen (AID 743213); also: nearly all actives have a fitted effect of over 50% in size
Summary of the method: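 HEK293H PPARd UAS-bla cells, 5 h pre-incubation, compound + L165041 300 nM final, 17 h 37 C; B/G FRET substrate 2 h RT; then CellTiter-Glo 30 min RT, luminescence.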

[3] = molecular target: Peroxisome proliferator-activated receptor delta (Homo sapiens) (UniProt Q03181); assay: qHTS assay to identify small molecule antagonists of the peroxisome proliferator-activated receptor delta (PPARd) signaling pathway (AID 743215; active = well fitted inhibition curve with a large enough effect in the signal ratio in the repeat runs, not every such curve was filed as active; the % refers to the signal ratio;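 also: cells stimulated with agonist L165041 at 300 nM final during compound exposure; series mostly up to about 62 µM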)
Summary of the method: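 Antagonist-mode beta-lactamase reporter screen: HEK293H cells with UAS-bla under PPARd control, stimulated by 300 nM L165041 (final) alongside test compound for 17 h at 37 C, then FRET fluorescence after 2 h substrate incubation.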

[4] = qHTS assay to identify small molecule antagonists of the farnesoid-X-receptor (FXR) signaling pathway - cell viability counter screen (AID 743221; active = well fitted cell-killing curve with a large enough effect in the repeat runs, not every such curve was filed as active; also: nearly all actives have a fitted effect of over 50% in size)
Summary of the method: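 FXR-UAS-bla HEK 293T cells were treated with test compounds plus chenodeoxycholic acid (50 uM final) for 16 h at 37 C. Cell viability in the same wells was then read as CellTiter-Glo luminescence after 30 min at room temperature.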

[5] = qHTS assay to identify small molecule antagonists of the vitamin D receptor (VDR) signaling pathway - cell viability counter screen (AID 743225); also: nearly all actives have a fitted effect of over 50% in size
Summary of the method: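 VDR-bla HEK 293T cells, 4 h pre-incubation at 37C, then compound plus 1-alpha,25-dihydroxyvitamin D3 (3 nM final) for 16 h. After the beta-lactamase FRET read, CellTiter-Glo was added to the same wells; luminescence after 30 min at room temperature.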

[6] = qHTS assay to identify small molecule agonists of the endoplasmic reticulum stress response signaling pathway (AID 1159516; active = well fitted activation curve with a large enough effect in the signal ratio in the repeat runs, not every such curve was filed as active; the % refers to the signal ratio)
Summary of the method: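 ER stress element reporter (bla) in HeLa. 1,500 cells/well, overnight attachment; 5 hr compound; 2 hr RT substrate; dual-emission fluorescence.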

[7] = molecular target: Nuclear receptor ROR-gamma (Homo sapiens) (UniProt P51449); assay: qHTS assay to identify small molecule antagonists of the retinoid-related orphan receptor gamma (ROR-gamma) signaling pathway (AID 1159521;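 also: CHO cells with doxycycline inducible ROR-gamma driving an RORE luciferase reporter; top concentration of the series differs between compounds; nearly all actives have a fitted effect of over 50% in size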)
Summary of the method: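 Tet-on RORγ CHO cells carrying a ROR response element–luciferase reporter were pretreated with compounds for 2 h, then induced with 1 uM (final) doxycycline hyclate for 16 h at 37 C. Antagonism was read as decreased ONE-Glo luminescence.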

[8] = qHTS assay to identify small molecule agonists of the AP-1 signaling pathway (AID 1159526; calls by dose curve)
[9] = qHTS assay to identify small molecule agonists of the peroxisome proliferator-activated receptor delta (PPARd) signaling pathway - cell viability counter screen (AID 743211); also: nearly all actives have a fitted effect of over 55% in size
Summary of the method: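 PPARd-bla HEK293H cells (UAS-beta-lactamase reporter) were treated with compounds for 17 h at 37 C. Viability was then read in the same wells by CellTiter-Glo luminescence after 30 min at room temperature.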

[10] = molecular target: Bile acid receptor (Homo sapiens) (UniProt Q96RI1); assay: qHTS assay to identify small molecule antagonists of the farnesoid-X-receptor (FXR) signaling pathway (AID 743217; active = well fitted inhibition curve with a large enough effect in the signal ratio in the repeat runs, not every such curve was filed as active; the % refers to the signal ratio)
Summary of the method: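 Beta-lactamase reporter under UAS control in HEK 293T cells; compound exposure 16 h at 37 °C in the presence of chenodeoxycholic acid (50 uM final); signal from B/G FRET substrate after 2 h at room temperature.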

[11] = qHTS assay to identify small molecule agonists of the farnesoid-X-receptor (FXR) signaling pathway - cell viability counter screen (AID 743218); also: nearly all actives have a fitted effect of over 45% in size
Summary of the method: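 In GeneBLAzer FXR-UAS-bla HEK 293T cells, compounds act for 16 h at 37 C. Cell viability is then scored in the reporter wells by CellTiter-Glo, 30 min at RT, luminescence.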

[12] = molecular target: Bile acid receptor (Homo sapiens) (UniProt Q96RI1); assay: qHTS assay to identify small molecule agonists of the farnesoid-X-receptor (FXR) signaling pathway (AID 743220; active = well fitted activation curve with a large enough effect in the signal ratio in the repeat runs, not every such curve was filed as active; the % refers to the signal ratio)
Summary of the method: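 Beta-lactamase reporter under UAS control in GeneBLAzer FXR HEK 293T cells (5000/well) measured with LiveBLAzer FRET substrate after 2 h at room temperature. Compound exposure lasted 16 h at 37C.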

[13] = molecular target: Vitamin D3 receptor (Homo sapiens) (UniProt P11473); assay: qHTS assay to identify small molecule agonists of the vitamin D receptor (VDR) signaling pathway (AID 743222; calls by dose curve)
Summary of the method: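 Agonist activity measured in VDR-bla reporter cells. Exposure 16 h, 37C, 5% CO2; detection by B/G FRET substrate, 2 h RT.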

[14] = molecular target: Vitamin D3 receptor (Homo sapiens) (UniProt P11473); assay: qHTS assay to identify small molecule antagonists of the vitamin D receptor (VDR) signaling pathway (AID 743223; active = well fitted inhibition curve with a large enough effect in the signal ratio in the repeat runs, not every such curve was filed as active; the % refers to the signal ratio)
Summary of the method: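 VDR-bla cells were plated, incubated 4 h at 37C, then given compound and 1alpha,25-dihydroxyvitamin D3 (3 nM final). After 16 h at 37C, LiveBLAzer B/G FRET substrate was added for 2 h at room temperature and fluorescence read.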

[15] = qHTS assay to identify small molecule agonists of the vitamin D receptor (VDR) signaling pathway - cell viability counter screen (AID 743224)
Summary of the method: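 VDR-bla cell line, quantitative HTS format; 16 h compound incubation (37C, 5% CO2); ATP-based CellTiter-Glo luminescence measured in the reporter assay wells.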

[16] = qHTS assay to identify small molecule agonists of the endoplasmic reticulum stress response signaling pathway - cell viability counter screen (AID 1159517; calls by dose curve)
Summary of the method: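 HeLa cells carrying an ESRE-driven beta-lactamase reporter receive compound for 5 hr at 37 C. Cell viability is then gauged with CellTiter-Glo by luminescence, 30 min at room temperature.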

[17] = qHTS assay to identify small molecule antagonists of the retinoid-related orphan receptor gamma (ROR-gamma) signaling pathway - cell viability counter screen (AID 1159520); also: nearly all actives have a fitted effect of over 50% in size
Summary of the method: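 Cytotoxicity was read from cellular ATP (CellTiter-Glo luminescence) after 16 hr at 37 C with 1 uM doxycycline induction. The inducer was added 2 hr after compound transfer to Tet-on ROR gamma CHO cells.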

[18] = qHTS assay to identify small molecule agonists of the AP-1 signaling pathway - cell viability counter screen (AID 1159525; calls by dose curve; also: nearly all actives have a fitted effect of over 55% in size)
Summary of the method: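 Luminescent ATP readout (Cell Titer Glo, 30 min RT), normalised to DMSO and tetra n-octyl ammonium bromide controls. Cells were ME-180 AP-1-bla in 0.5% dialyzed FBS Opti-MEM, with a 5 h, 37 °C compound exposure.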

[19] = qHTS assay to identify small molecule agonists of the NFkB signaling pathway - cell viability counter screen (AID 1159515; calls by dose curve; also: series mostly up to about 61 µM; nearly all actives have a fitted effect of over 55% in size)
Summary of the method: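 Viability in NFkB-bla ME-180 cells was measured by CellTiter-Glo luminescence, 30 min room temperature, in wells already treated 5 hr with compounds and read for reporter FRET.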

Measured: Potency

Vitamin D3 receptor (Homo sapiens), sequence (P11473 whole entry, looked up): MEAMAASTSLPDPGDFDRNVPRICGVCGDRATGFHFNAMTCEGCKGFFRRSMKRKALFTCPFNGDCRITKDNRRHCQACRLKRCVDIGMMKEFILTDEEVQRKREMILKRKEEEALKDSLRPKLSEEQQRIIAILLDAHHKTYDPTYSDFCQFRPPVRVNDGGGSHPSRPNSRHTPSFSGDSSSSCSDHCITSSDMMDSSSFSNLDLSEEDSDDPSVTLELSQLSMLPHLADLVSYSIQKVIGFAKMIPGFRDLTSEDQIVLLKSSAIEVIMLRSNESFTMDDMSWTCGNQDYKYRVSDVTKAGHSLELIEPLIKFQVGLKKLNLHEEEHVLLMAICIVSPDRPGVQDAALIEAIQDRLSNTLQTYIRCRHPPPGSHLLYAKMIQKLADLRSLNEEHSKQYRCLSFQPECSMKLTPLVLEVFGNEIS
Bile acid receptor (Homo sapiens), sequence (Q96RI1 whole entry, looked up): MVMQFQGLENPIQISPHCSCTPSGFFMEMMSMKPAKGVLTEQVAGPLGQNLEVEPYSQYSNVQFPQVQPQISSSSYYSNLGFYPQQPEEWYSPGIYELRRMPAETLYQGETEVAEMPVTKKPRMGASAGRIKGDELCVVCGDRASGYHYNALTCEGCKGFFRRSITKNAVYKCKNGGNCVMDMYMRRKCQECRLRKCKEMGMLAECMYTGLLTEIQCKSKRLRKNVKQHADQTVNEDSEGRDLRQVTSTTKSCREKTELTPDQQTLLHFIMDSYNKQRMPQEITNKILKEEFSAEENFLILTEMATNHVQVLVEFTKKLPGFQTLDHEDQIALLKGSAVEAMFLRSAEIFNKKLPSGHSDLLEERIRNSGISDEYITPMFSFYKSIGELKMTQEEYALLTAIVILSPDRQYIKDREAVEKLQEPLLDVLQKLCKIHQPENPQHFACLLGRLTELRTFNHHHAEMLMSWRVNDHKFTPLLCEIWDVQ
Peroxisome proliferator-activated receptor delta (Homo sapiens), sequence (Q03181 whole entry, looked up): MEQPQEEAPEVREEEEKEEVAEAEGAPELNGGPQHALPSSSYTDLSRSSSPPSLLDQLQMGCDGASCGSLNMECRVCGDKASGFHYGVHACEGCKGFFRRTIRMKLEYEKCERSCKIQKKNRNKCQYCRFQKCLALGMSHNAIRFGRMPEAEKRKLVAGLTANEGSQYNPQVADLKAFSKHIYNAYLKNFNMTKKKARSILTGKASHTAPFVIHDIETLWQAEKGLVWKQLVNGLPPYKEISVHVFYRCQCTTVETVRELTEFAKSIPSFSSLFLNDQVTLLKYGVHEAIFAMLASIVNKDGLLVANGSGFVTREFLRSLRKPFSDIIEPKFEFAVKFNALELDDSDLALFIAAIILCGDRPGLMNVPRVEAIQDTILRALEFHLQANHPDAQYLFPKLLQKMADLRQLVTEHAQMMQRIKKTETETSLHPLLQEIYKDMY

CCCCCOC(=O)CCC
inactive: [1] | [2] | [3] | [4] | [5] | [6] | [7] | [8]

C=CCCCCCCCCCCCC
not listed: [5] | [6] | [19]
inactive: all other assays above

Nc1ccc2cc(S(=O)(=O)O)cc(O)c2c1
not listed: [1] | [3] | [5]
inactive: all other assays above

CCCCCCCCCCCCCC
not listed: [1] | [3] | [6] | [10] | [12] | [16] | [17]
inactive: all other assays above

CC(C)CCCCOC(=O)c1ccccc1C(=O)OCCCCC(C)C
not listed: [10] | [11] | [12] | [13] | [14] | [15]
inactive: all other assays above

COc1cc2c(cc1OC)[C@@H]1CC(=O)[C@@H](CC(C)C)CN1CC2
not listed: [10] | [12] | [15] | [16] | [19]
inactive: all other assays above

CC1=CCC(C(C)C)=CC1
inactive: [9] | [2] | [11] | [4] | [15] | [6] | [17] | [8]

O=C(/N=N/C(=O)OCc1ccccc1)OCc1ccccc1
not listed: [10] | [12] | [14]
inactive: all other assays above

CCOc1cc([N+](=O)[O-])c(OCC)cc1N1CCOCC1
not listed: [1] | [3] | [6] | [10] | [11] | [12]
inactive: all other assays above

CCn1ccc(NS(=O)(=O)c2ccc(N)cc2)nc1=O
not listed: [10] | [12] | [14] | [19]
inactive: all other assays above

c1ccc2nccnc2c1
not listed: [1] | [3] | [15] | [18]
inactive: all other assays above

CC(C)CC(C)CC(C)CC(C)COC(=O)c1ccccc1C(=O)OCC(C)CC(C)CC(C)CC(C)C (stereo not drawn)
not listed: [1] | [11] | [14] | [16] | [17]
inactive: all other assays above

COCCOC(=O)C1=C(C)NC(C)=C(C(=O)OC(C)C)C1c1cccc([N+](=O)[O-])c1 (stereo not drawn)
not listed: [2] | [10] | [12] | [13] | [18]
inactive: all other assays above

CCCCN
not listed: [3] | [10] | [11] | [12] | [14]
inactive: all other assays above

COCCOCCOCCOCCO
not listed: [5] | [13] | [14] | [15] | [17] | [18] | [19]
inactive: all other assays above

CCCC(=O)C(C)=O
not listed: [14] | [15] | [16] | [17] | [18]
inactive: all other assays above

O=C(Nc1ccc(Cl)c(Cl)c1)C1CC1
not listed: [10] | [11] | [12] | [13] | [17]
inactive: all other assays above

CCOC(=O)[C@H](CCc1ccccc1)N[C@@H](C)C(=O)N1C(=O)N(C)C[C@H]1C(=O)O
not listed: [10] | [12] | [13] | [14]
inactive: all other assays above

Oc1ccccc1-c1nnco1
not listed: [3] | [9] | [10] | [12]
inactive: all other assays above
